Active and inactive are the calls of the source. Unless noted, the rule behind the calls is not given here.
Assays:
[1] = resazurin metabolic signal in HepG2 cells – cell-based, resazurin fluorescence, 24 h, PK04 Diversity Set, profiling panel (AID 1172); settings: HepG2 viability, higher = more signal; note: test concentration not given here
[2] = budding yeast growth changes without added modifier – OD600, strain BY4716, 24 h, basal condition, primary screen (AID 1173); settings: S. cerevisiae BY4716 growth, OD600, 24 h; higher = more signal, called active from +8 up or from −8 down
[3] = viability profiling in MM1S myeloma cells – cell-based, resazurin fluorescence, basal, 24 h, PK04 Diversity Set, profiling panel (AID 1174); settings: higher = more signal, called active from +8 up or from −8 down;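 note: MM1S multiple myeloma cell line; test concentration not given here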
[4] = target: Dihydroorotate dehydrogenase (quinone), mitochondrial (Plasmodium falciparum (isolate 3D7)) (UniProt Q08210); test: inhibition of P. falciparum DHODH – biochemical, C-terminal His tag, absorbance 600 nm, primary screen (AID 1175); settings: PfDHODH enzyme, DCIP absorbance 600 nm; higher = more signal, called active from +8 up or from −8 down;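 note: recombinant parasite enzyme with a five histidine tag at its C terminus; test concentration not given here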
Sequence of Dihydroorotate dehydrogenase (quinone), mitochondrial (Plasmodium falciparum (isolate 3D7)) (Q08210 whole entry, looked up): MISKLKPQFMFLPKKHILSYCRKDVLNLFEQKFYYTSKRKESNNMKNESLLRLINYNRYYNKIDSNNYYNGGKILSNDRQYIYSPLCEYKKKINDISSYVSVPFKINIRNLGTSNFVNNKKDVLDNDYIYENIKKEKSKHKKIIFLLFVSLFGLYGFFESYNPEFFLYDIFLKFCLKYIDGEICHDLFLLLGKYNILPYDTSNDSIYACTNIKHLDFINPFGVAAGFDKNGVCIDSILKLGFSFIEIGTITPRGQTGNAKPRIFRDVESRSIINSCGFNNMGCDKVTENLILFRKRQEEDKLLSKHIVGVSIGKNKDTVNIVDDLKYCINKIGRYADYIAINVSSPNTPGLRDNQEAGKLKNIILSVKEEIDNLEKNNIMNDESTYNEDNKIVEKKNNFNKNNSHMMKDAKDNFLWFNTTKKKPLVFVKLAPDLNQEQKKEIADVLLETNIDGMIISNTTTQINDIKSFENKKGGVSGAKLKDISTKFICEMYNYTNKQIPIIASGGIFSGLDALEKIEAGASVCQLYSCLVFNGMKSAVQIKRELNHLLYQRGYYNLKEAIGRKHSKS

[5] = inhibition of PAO1 biofilm formation – strain PAO1, LB-PBS medium, absorbance 600 nm, primary screen (AID 1176); note: test concentration not given here; settings: P. aeruginosa PAO1 growth/biofilm, A600, 12 h; higher = more signal
[6] = growth modulation of vineyard yeast isolate – strain RM11-1a, OD600, basal, 24 h, primary screen (AID 1177);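 note: cultures grown under basal conditions with no added stressor; test concentration not given here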; settings: S. cerevisiae RM11-1a growth, OD600, 24 h; higher = more signal, called active from +8 up or from −8 down
[7] = growth of efflux-deficient E. coli DRC39 – strain DRC39, OD650, 24 h, E. coli filamentation inducers, primary screen (AID 1178);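 note: growth measured as culture turbidity by optical density at 650 nm; test concentration not given here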; settings: E. coli DRC39 acrAB, higher = more signal, called active from +8 up or from −8 down
[8] = growth of efflux-deficient E. coli DRC39 – strain DRC39, OD650, 48 h, E. coli filamentation inducers, primary screen (AID 1179);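 note: screen aims at cell division blockers that make cells filament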; settings: E. coli DRC39 delta-acrAB growth, higher = more signal, called active from +8 up or from −8 down
[9] = viability profiling in RPMI8226 myeloma cells – cell-based, resazurin fluorescence, basal, 24 h, PK04 Diversity Set, profiling panel (AID 1180); settings: higher = more signal;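 note: RPMI8826 multiple myeloma cell line at 5000 cells per well; test concentration not given here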
[10] = target: E3 ubiquitin-protein ligase XIAP (Homo sapiens) (UniProt P98170); test: small molecules binding XIAP protein – biophysical, small-molecule microarray, fluorescence 635 nm, primary screen (AID 1181); settings: higher = more signal;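 note: score merges 667 nm emission and signal to noise over triplicate slides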
Sequence of E3 ubiquitin-protein ligase XIAP (Homo sapiens) (P98170 whole entry, looked up): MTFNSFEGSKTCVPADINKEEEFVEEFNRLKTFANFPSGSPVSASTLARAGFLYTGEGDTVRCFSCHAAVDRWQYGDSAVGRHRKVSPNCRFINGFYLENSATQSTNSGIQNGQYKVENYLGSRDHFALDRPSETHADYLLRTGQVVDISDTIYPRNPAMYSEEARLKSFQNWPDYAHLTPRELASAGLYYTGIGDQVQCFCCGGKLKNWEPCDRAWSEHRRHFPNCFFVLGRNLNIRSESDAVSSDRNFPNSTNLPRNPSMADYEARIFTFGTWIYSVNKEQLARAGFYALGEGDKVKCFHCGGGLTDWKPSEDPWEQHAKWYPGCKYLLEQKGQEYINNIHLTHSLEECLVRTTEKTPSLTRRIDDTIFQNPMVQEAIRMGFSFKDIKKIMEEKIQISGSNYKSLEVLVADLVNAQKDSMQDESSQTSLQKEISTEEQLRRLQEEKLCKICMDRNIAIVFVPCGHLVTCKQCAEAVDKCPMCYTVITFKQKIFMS

Row | SMILES | z-score [1] | z-score [2] | z-score [3] | composite z-score [4] | z-score [5] | z-score [6] | z-score [7] | z-score [8] | z-score [9] | composite z-score [10]
1 | CC(C)c1ccc(NN2C(C(O)c3cccc(O)c3)C=CC3C(=O)N(c4ccccc4)C(=O)C32)cc1 (stereo not given) | -0.546 | -0.914 (inactive) | -0.501 (inactive) | 0.523 (inactive) | 0.186 (inactive) | 1.63 (inactive) | -0.0564 (inactive) | -0.063 (inactive) | -0.111 | 0.42
2 | O=C1OCCC=C[C@H]2OC34C=CCN(c5ccc6ccccc6c5)C(=O)[C@H]3N(CCCCCO)C(=O)[C@@H]4C12 (stereo not given in full) | 1.32 | -0.805 (inactive) | 0.835 (inactive) | -0.556 (inactive) | 0.357 (inactive) | -0.403 (inactive) | 1.61 (inactive) | 1.74 (inactive) | 1.28 | -0.174
3 | COCCOC(=O)N1C(=O)[C@@]2(c3ccccc31)[C@H](C(=O)NC[C@H](O)c1ccccc1)[C@H]1C(=O)O[C@H](c3ccccc3)[C@H](c3ccccc3)N1[C@@H]2c1ccc(OCCO)cc1 | 1.09 | 1.42 (inactive) | -1.04 (inactive) | -0.0923 (inactive) | 2.36 (inactive) | 1.61 (inactive) | 0.649 (inactive) | -0.559 (inactive) | -0.744 | -0.156
4 | CCOC(=O)C1=C[C@@H](CC)N(S(=O)(=O)c2ccc(C)cc2)[C@H]1c1ccccc1 | -0.203 | 1.21 (inactive) | -0.666 (inactive) | -0.157 (inactive) | 0.325 (inactive) | 0.501 (inactive) | -0.823 (inactive) | -0.604 (inactive) | -1.05 | 0.289
5 | C=CC[C@@]1(C(=O)O)N=C(c2ccc(OCCCO)cc2)O[C@@H]1c1ccccc1N=[N+]=[N-] | 0.0725 | -0.769 (inactive) | -0.702 (inactive) | 0.535 (inactive) | 0.976 (inactive) | 0.15 (inactive) | 0.236 (inactive) | -0.154 (inactive) | -0.0493 | -0.0559
6 | COc1ccc([Si](C)(C)[C@H]2[C@H](CC(=O)N(CCO)Cc3ccccc3)O[C@@]3(C(=O)N(Cc4cccc(N5CCC5=O)c4)c4ccccc43)[C@@H]2C)cc1 | -0.412 | -0.0113 (inactive) | -2.76 (inactive) | -1.19 (inactive) | 0.295 (inactive) | 1.17 (inactive) | 0.405 (inactive) | 0.169 (inactive) | -3.11 | 0.0259
